Results on 15 compounds are retold here after PubChem BioAssay (NCATS).

Test [1] can be described thus: Quantitative High-Throughput drug screen in 47 multiple myeloma cell lines against the NCATS MIPE library collection: MMM1_PLB cell viability assay (AID 1918976). Also: nearly all actives have a fitted effect of over 35% in size. Also: potency is read from the fitted curve at half-maximal effect. The essentials:
(§1)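 Inhibition of viability over 48 h was scored by ATP content (CellTiter-Glo) in 500-cell wells. Zero and full viability were defined by media-only and DMSO-only wells.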

A short description of test [2]: Quantitative High-Throughput drug screen in 47 multiple myeloma cell lines against the NCATS MIPE library collection: NCIH929_DSMZ cell viability assay (AID 1918978). Also: nearly all actives have a fitted effect of over 35% in size. Also: potency is read from the fitted curve at half-maximal effect. In a few lines:
as §1

Test [3] can be described thus: Quantitative High-Throughput drug screen in 47 multiple myeloma cell lines against the NCATS MIPE library collection: OCIMY1_PLB cell viability assay (AID 1918979). Also: nearly all actives have a fitted effect of over 35% in size. Also: potency is read from the fitted curve at half-maximal effect. The essentials:
as §1

Test [4] can be described thus: Quantitative High-Throughput drug screen in 47 multiple myeloma cell lines against the NCATS MIPE library collection: MM1S_ATCC cell viability assay (AID 1918980). Also: nearly all actives have a fitted effect of over 45% in size. Also: potency is read from the fitted curve at half-maximal effect. In a few lines: as §1
The nature of test [5]: Quantitative High-Throughput drug screen in 47 multiple myeloma cell lines against the NCATS MIPE library collection: MM1R_ATCC cell viability assay (AID 1918981). Also: nearly all actives have a fitted effect of over 35% in size. Also: potency is read from the fitted curve at half-maximal effect. In a few lines: as §1
A short description of test [6]: Quantitative High-Throughput drug screen in 47 multiple myeloma cell lines against the NCATS MIPE library collection: KMS28PE_JCRB cell viability assay (AID 1918983). Also: nearly all actives have a fitted effect of over 35% in size. Also: potency is read from the fitted curve at half-maximal effect. In a few lines: as §1
The nature of test [7]: Quantitative High-Throughput drug screen in 47 multiple myeloma cell lines against the NCATS MIPE library collection: OCIMY7_PLB cell viability assay (AID 1918987). Also: nearly all actives have a fitted effect of over 65% in size. Also: potency is read from the fitted curve at half-maximal effect. The essentials: as §1
Test [8] is described as follows: Quantitative High-Throughput drug screen in 47 multiple myeloma cell lines against the NCATS MIPE library collection: OPM1_PLB cell viability assay (AID 1918989). Also: nearly all actives have a fitted effect of over 40% in size. Also: potency is read from the fitted curve at half-maximal effect. In a few lines: as §1
A short description of test [9]: Quantitative High-Throughput drug screen in 47 multiple myeloma cell lines against the NCATS MIPE library collection: U266_ATCC cell viability assay (AID 1919864). Also: nearly all actives have a fitted effect of over 35% in size. Also: potency is read from the fitted curve at half-maximal effect. The essentials: as §1
Test [10] in a line: Quantitative High-Throughput drug screen in 47 multiple myeloma cell lines against the NCATS MIPE library collection: XG6_PLB cell viability assay (AID 1919865). Also: nearly all actives have a fitted effect of over 40% in size. Also: potency is read from the fitted curve at half-maximal effect. In a few lines: as §1
The nature of test [11]: Quantitative High-Throughput drug screen in 47 multiple myeloma cell lines against the NCATS MIPE library collection: MOLP8_DSMZ cell viability assay (AID 1918977). Also: nearly all actives have a fitted effect of over 45% in size. Also: potency is read from the fitted curve at half-maximal effect. The essentials: as §1
Test [12] in a line: Quantitative High-Throughput drug screen in 47 multiple myeloma cell lines against the NCATS MIPE library collection: L363_DSMZ cell viability assay (AID 1918984). Also: nearly all actives have a fitted effect of over 40% in size. Also: potency is read from the fitted curve at half-maximal effect. In a few lines:
as §1

A short description of test [13]: Quantitative High-Throughput drug screen in 47 multiple myeloma cell lines against the NCATS MIPE library collection: OCIMY5_PLB cell viability assay (AID 1918988). Also: nearly all actives have a fitted effect of over 65% in size. Also: potency is read from the fitted curve at half-maximal effect. In a few lines: as §1
The nature of test [14]: Quantitative High-Throughput drug screen in 47 multiple myeloma cell lines against the NCATS MIPE library collection: SKMM1_PLB cell viability assay (AID 1919863). Also: nearly all actives have a fitted effect of over 35% in size. Also: potency is read from the fitted curve at half-maximal effect. As to conditions: SKMM1 myeloma viability, CellTiter-Glo ATP, 48 h; viability: hits give low values. The essentials: as §1
For orientation: Cellular ATP, detected with luciferase, serves as a proxy for viable cell number.

Test [15] is described as follows: Quantitative High-Throughput drug screen in 47 multiple myeloma cell lines against the NCATS MIPE library collection: XG1_PLB cell viability assay (AID 1919866). Also: nearly all actives have a fitted effect of over 35% in size. Also: potency is read from the fitted curve at half-maximal effect. The essentials:
as §1

A short description of test [16]: Quantitative High-Throughput drug screen in 47 multiple myeloma cell lines against the NCATS MIPE library collection: VP6_DJ cell viability assay (AID 1919867). Also: nearly all actives have a fitted effect of over 40% in size. Also: potency is read from the fitted curve at half-maximal effect. In a few lines:
as §1

A short description of test [17]: Quantitative High-Throughput drug screen in 47 multiple myeloma cell lines against the NCATS MIPE library collection: UTMC2_PLB cell viability assay (AID 1919868). Also: nearly all actives have a fitted effect of over 55% in size. Also: potency is read from the fitted curve at half-maximal effect. As to conditions: CellTiter-Glo ATP luminescence, 48 h; viability (% of DMSO control): at 45.8 µM (top of the series). The essentials:
as §1

A short description of test [18]: Quantitative High-Throughput drug screen in 47 multiple myeloma cell lines against the NCATS MIPE library collection: KMS26_JCRB cell viability assay (AID 1918975). Also: nearly all actives have a fitted effect of over 45% in size. The essentials:
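We plated 500 myeloma cells per well, pinned in MIPE 4.0 compounds, and incubated for 48 hours at 37C. ATP was then quantified with CellTiter-Glo, with DMSO and media-only wells defining 100% and 0%.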

A short description of test [19]: Quantitative High-Throughput drug screen in 47 multiple myeloma cell lines against the NCATS MIPE library collection: LP1_DSMZ cell viability assay (AID 1918982). Also: nearly all actives have a fitted effect of over 35% in size. Also: potency is read from the fitted curve at half-maximal effect. The essentials: as §1
A short description of test [20]: Quantitative High-Throughput drug screen in 47 multiple myeloma cell lines against the NCATS MIPE library collection: KMS34_JCRB cell viability assay (AID 1918985). Also: nearly all actives have a fitted effect of over 40% in size. The essentials: as §1

Records with an inconclusive call do not appear. A number with no mark means an inactive call. Active and inactive are the calls of the source. Calls follow the shape of the dose curve; as a rule, active = well fitted curve in the direction sought with a large enough effect; inconclusive = small, poorly fitted or top-dose-only effect, or another doubt; inactive = no such curve, though single readings can be large; an effect the other way counts as inactive or inconclusive.

In the case of `NNCCc1ccccc1`, the Potency in [1] is 5.9 µM (active); in test [4], 5.9 µM (active); in test [5], 6.62 µM (active); in [6] it was 9.35 µM (active); in test [9] it was 8.33 µM (active). Besides, the Potency result in [2], in test [3], in [7], in test [8] and in [10] was “inactive” each time.
On to `O=C(O)COCCN1CCN(C(c2ccccc2)c2ccc(Cl)cc2)CC1` (stereo not given), for which the Potency is 14.8 µM (active) in [1] and 0.296 µM (active) in test [12]. The Potency entry in test [11], in test [3], in test [4], in [5], in test [13] and in test [9] was “inactive” throughout. Also, the Potency result in test [10], in [15], in test [16] and in [17] was “inactive” in each case. The viability – broadly, a read-out of living cells in per cent, often relative to untreated cells – in [14] is 122%.
On to `CN1CCN(CCCN2c3ccccc3Sc3ccc(C(F)(F)F)cc32)CC1`, for which the Potency entry in test [18], in test [3], in test [5], in test [19], in test [20] and in test [13] was “inactive” in each case. Also, the Potency in [2] is 2.09 µM (active); in test [4], 1.05 µM (active); in [7], 5.9 µM (active); in [8], 26.4 µM (active); in test [9] it was 1.66 µM (active); in test [10], 1.05 µM (active). Besides, the Potency in test [15] is 1.18 µM (active); in test [16], 2.09 µM (active); in test [17] it was 10.5 µM (active). For the same compound, the viability in [14] was 123%.
Take `O=c1n(CCCN2CCN(c3cccc(Cl)c3)CC2)nc2ccccn12`: the Potency entry in [18], in [2], in test [5], in [19], in [6] and in [12] was “inactive” in each case. The Potency entry in [8], in test [15] and in test [17] was “inactive” each time.
Take `COc1ccc(-c2c(-c3ccc(O)cc3O)n[nH]c2C)cc1`: the Potency in test [1] is 42.9 µM (active); in [2], 19.1 µM (active); in [5] it was 38.2 µM (active); in [8] it was 30.3 µM (active); in test [16] it was 34 µM (active). Moreover, the Potency result in [3], in [4], in [6] and in [9] was “inactive” in each case. For the same compound, in test [14], the viability is 137%.
In the case of `Cc1csc(NC(=O)c2sc3nc4c(c(C(F)(F)F)c3c2N)CCC4)n1`, the Potency result in test [1], in test [11], in [2], in test [5], in test [10] and in test [17] was “inactive” each time. In addition, the Potency in test [4] is 13.2 µM (active); in [19], 20.9 µM (active); in test [7], 2.35 µM (active); in [13] it was 20.9 µM (active); in test [9], 7.43 µM (active); in test [15] it was 2.35 µM (active).
In the case of `Cc1c(CCOc2ccc(C(=O)O)cc2)c2cc(Cl)ccc2n1C(c1ccccc1)c1ccccc1`, the Potency in test [1] was 14.8 µM (active); in test [4], 9.35 µM (active); in test [5], 11.8 µM (active); in test [6] it was 23.5 µM (active); in test [9], 11.8 µM (active). Also, the Potency entry in test [2], in test [3], in test [7], in test [10] and in test [15] was “inactive” in each case. For the same compound, the viability in test [14] was 110%.
Regarding `C[C@]12CC[C@H](O)CC1=CC[C@@H]1[C@H]2CC[C@]2(C)C(c3cccnc3)=CC[C@H]12`, the Potency result in test [18], in test [3], in [5], in [6], in test [12] and in test [13] was “inactive” in each case. Moreover, the Potency entry in test [9] was “inactive”. Also, the Potency in test [14] is 1.82 µM (active); in test [10], 3.23 µM (active); in test [15] it was 3.23 µM (active); in test [16] it was 8.12 µM (active).
Turning to `CCOc1ccn(-c2ccc(F)cc2)c(=O)c1C(=O)Nc1ccc(Oc2ccnc(N)c2Cl)c(F)c1`, the Potency entry in test [18] and in test [3] was “inactive” each time. In addition, the Potency was 16.6 µM (active) in test [4]; 8.33 µM (active) in test [13]; 11.8 µM (active) in test [10]; 3.32 µM (active) in test [15]; 13.2 µM (active) in test [17].
Turning to `CC(=O)NC(C)c1ccc(Oc2ccc(OC(C)C)cc2)cc1` (stereo not given), the Potency in test [1] was 16.6 µM (active); in test [11], 18.7 µM (active); in test [2], 10.5 µM (active); in test [3], 14.8 µM (active); in test [6], 18.7 µM (active); in test [7], 2.35 µM (active). In addition, the Potency was 16.6 µM (active) in test [13], 1.48 µM (active) in test [8] and 16.6 µM (active) in [15]. In test [9], the Potency result is “inactive”.
In the case of `C1COC(NC(C2CC2)C2CC2)=N1`, the Potency result in [18], in [2], in test [4], in test [19], in [6] and in test [13] was “inactive” in each case. For the same compound, the Potency in [8] was 16.6 µM (active).
Turning to `NC[C@H](O)c1ccc(O)c(O)c1`, the Potency in [1] was 23.5 µM (active); in test [4], 23.5 µM (active); in test [5] it was 5.9 µM (active); in [6] it was 18.7 µM (active); in test [13], 1.32 µM (active); in test [16], 2.96 µM (active). For the same compound, the Potency entry in [2], in test [3], in test [9], in [10] and in test [15] was “inactive” each time.
Consider `Cc1oncc1C(=O)Nc1ccc(C(F)(F)F)cc1`, for which the Potency result in test [18], in [3], in test [5], in test [7] and in test [17] was “inactive” throughout. Further, the Potency in test [2] is 18.7 µM (active); in test [4] it was 14.8 µM (active); in test [19] it was 10.5 µM (active); in test [10], 4.69 µM (active); in test [15], 16.6 µM (active). In test [14], the viability was 115%.
For `COc1cc2nccc(Oc3ccc(NC(=O)NC4CC4)c(Cl)c3)c2cc1C(N)=O`, the Potency was 2.35 µM (active) in [1]; 13.2 µM (active) in test [11]; 16.6 µM (active) in test [2]; 20.9 µM (active) in test [3]; 0.264 µM (active) in [4]; 1.18 µM (active) in [5]. Also, the Potency in [19] was 20.9 µM (active); in test [6] it was 13.2 µM (active); in [13] it was 3.32 µM (active); in [8], 16.6 µM (active); in [14], 13.2 µM (active); in test [9], 7.43 µM (active). In addition, the values for the Potency in test [10], in test [15] and in test [17] were 3.32 µM (active), 18.7 µM (active) and 2.64 µM (active), respectively. Further, the Potency result in test [12] was “inactive”.
`CCCS(=O)(=O)Nc1ccc(F)c(C(=O)c2c[nH]c3ncc(Cl)cc23)c1F`: the Potency entry in [18], in test [3] and in test [4] was “inactive” each time. The Potency in test [7] is 1.32 µM (active); in test [13] it was 14.8 µM (active); in test [8], 18.7 µM (active); in test [9], 11.8 µM (active); in [10], 10.5 µM (active); in test [15] it was 18.7 µM (active). In addition, the Potency in [16] was 14.8 µM (active). Also, the viability in test [14] was 122%.
